# Source: PubChem BioAssay (EPA / NIEHS)
# Inconclusive results are not listed. Calls of active or inactive are those of the source. How the source made its calls, unless noted: active means hit-call score of the fitted dose curve at least 0.9, where 1 is the maximum; inactive means score below 0.9.
# What was measured:
# [1] = Tanguay_ZF_120hpf_CRAN: Oregon State University Tanguay Lab 120 Hour Post-fertilization zebrafish Assay for Craniofacial Malformation (AID 2284397)
# Outline: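 Dechorionated Tropical 5D wild-type zebrafish embryos, one per well, were statically exposed from 6 to 120 hpf at 28C in 0.64% DMSO, with 5uM trimethyltin chloride as positive control. Craniofacial malformation was scored present/absent by brightfield microscopy, relative to DMSO.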
# [2] = Tanguay_ZF_120hpf_AXIS: Oregon State University Tanguay Lab 120 Hour Post-fertilization zebrafish Assay for Axial Malformation (AID 2284398)
# Outline: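 Dechorionated 5D wild-type zebrafish embryos exposed statically, one per well, from 6 to 120 hpf at 28C, 0.64% DMSO. Axial malformation scored as present/absent by brightfield microscopy at 120 hpf; dead embryos not scored.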
# [3] = CCTE_Mundy_HCI_iCellGluta_NOG_NeuriteLength: CCTE's Neurite Outgrowth Assay in iCellGluta cells for Neurite Length, Mundy Lab (AID 2284318; active means hit-call score of the fitted dose curve at least 0.9, where 1 is the maximum)
# Outline: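 Automated high-content imaging of betaIII-tubulin (Alexa Fluor-488) and Hoechst-stained cells gave neurite length, normalized to the DMSO baseline.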
# TTR (gene 7276) = test: CCTE_GLTED_hTTR_0.5uM: CCTE's human Transthyretin (hTTR) Inhibition Assay, with 0.5uM TTR, Great Lakes Toxicology and Ecology Division (GLTED) Lab (AID 2284320)
# Outline: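 Cell-free displacement assay in which human TTR at 0.5 uM was incubated with test chemical for 2 h. Displacement of the ANSA probe was read by fluorescence at 380 nm excitation/475 nm emission. Loss of signal was fitted in the positive direction versus DMSO.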
# [4] = CCTE_Mundy_HCI_iCellGluta_NOG_NeuronCount: CCTE's Neurite Outgrowth Assay in iCellGluta cells for Neuron Count, Mundy Lab (AID 2284340; active means hit-call score of the fitted dose curve at least 0.9, where 1 is the maximum;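 further: cells fixed about 48 h after compound addition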)
# Outline: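 Neuron count read by automated high-content imaging of Hoechst 33342 and betaIII-tubulin/Alexa Fluor-488 labelling in human iPSC glutamatergic neurons. Activity fitted relative to DMSO.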
# [5] = CCTE_Mundy_HCI_iCellGluta_NOG_NeuriteCount: CCTE's Neurite Outgrowth Assay in iCellGluta cells for Neurite Count, Mundy Lab (AID 2284342; active means hit-call score of the fitted dose curve at least 0.9, where 1 is the maximum;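 further: chemical exposure about 48 hours starting 2 hours after plating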)
# [6] = CCTE_Deisenroth_5AR_NBTE_donor: CCTE's 5alpha-reductase NanoBRET Target Engagement Assay […], Deisenroth Lab (AID 2284319); conditions: actives raise or lower the signal
# Outline: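 In this secondary endpoint, donor luminescence from SRD5A2-NanoLuc in transfected HEK293T flags artifacts. Test chemical (10 nM - 29.9 uM) is present five hours, tracer the last two; mock-tracer wells run plate-matched; data fitted bidirectionally against DMSO.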
# [7] = CCTE_Deisenroth_5AR_NBTE_acceptor: CCTE's 5alpha-reductase NanoBRET Target Engagement Assay - Autofluorescence Screen, Deisenroth Lab (AID 2284321); conditions: actives raise or lower the signal;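 further: compound fluorescence in the acceptor channel under 460 nm excitation flags autofluorescence artifacts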
# Outline: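 Autofluorescence check: ToxCast chemicals, nominal 100 uM, excitation 460 nm, n=3 runs. Acceptor fluorescence endpoint, bidirectional fit relative to DMSO. Parent assay in HEK293T, 5 h post-dose.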
# SRD5A2 (gene 6716) = test: CCTE_Deisenroth_5AR_NBTE_ratio: CCTE's 5alpha-reductase NanoBRET Target Engagement Assay - Ratio, Deisenroth Lab (AID 2284322); conditions: actives raise or lower the signal
# Outline: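 HEK293T transiently expressing SRD5A2-NanoLuc; cells exposed to chemical (8-point, 10 nM - 29.9 uM) for 5 h total, testosterone tracer added for final 2 h. NanoBRET acceptor/donor ratio (650/460 nm), bidirectional fit vs DMSO.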
# SERPINA7 (gene 6906) = test: CCTE_GLTED_hTBG: CCTE's human Thyroxine-binding Globulin (TBG) Inhibition Assay, Great Lakes Toxicology and Ecology Division (GLTED) Lab (AID 2284343; active means hit-call score of the fitted dose curve at least 0.9, where 1 is the maximum;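 further: active chemicals lower fluorescence versus DMSO baseline by displacing probe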)
# Outline: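 Human TBG incubated 2 h with test chemical; displacement of ANSA probe read by fluorescence, 380 nm excitation/475 nm emission. Loss of signal relative to DMSO.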
# [8] = IUF_NPC1_cytotoxicity_72hr: Cytotoxicity Assessment at 72 hours in the Leibniz Research Institute for Environmental Medicine (IUF) Neural Progenitor Cell Proliferation Assay (NPC1) (AID 2284332; active means hit-call score of the fitted dose curve at least 0.9, where 1 is the maximum;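 further: rising LDH signal means more cytotoxicity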)
# Outline: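 Human fetal neural progenitor spheres (0.3 mm) in EGF/FGF proliferation medium, 37C, exposed 72 h without renewal. LDH release in supernatant read by resorufin fluorescence; gain of signal scored relative to dynamic range.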
# IYD (gene 389434) = test: CCTE_GLTED_hIYD: CCTE's human Iodotyrosine Deiodinase (xIYD) Inhibition Assay, Great Lakes Toxicology and Ecology Division (GLTED) Lab (AID 2284317; active means hit-call score of the fitted dose curve at least 0.9, where 1 is the maximum;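 further: cell-free human IYD enzyme made in baculovirus insect cells; iodide freed from monoiodotyrosine measured by cerium arsenite color change at 420 nm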)
# Outline: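 hIYD: baculovirus-expressed human IYD deiodinated monoiodotyrosine for 3 h with test chemical; free iodide was measured by Sandell-Kolthoff absorbance at 420 nm and normalized to MNT and DMSO/NaOH controls.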
# [9] = TAMU_PeakParms_SingleDonor1434_Asystole: Texas A&M University (TAMU) 1.5-hr Human Induced Pluripotent Stem Cell (iPSC)-derived Cardiomyocytes Calcium (Ca+2) Flux Assay for Cardiotoxicity: Asystole (quiescence of beating) (AID 2284328; active means hit-call score of the fitted dose curve at least 0.9, where 1 is the maximum)
# Outline: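 Average Ca2+-flux peak frequency (beats/s) was recorded in single-donor iPSC-derived cardiomyocytes after 90 min exposure (0.2–100 uM final, 0.5% DMSO). Asystole POD set as EC95 against DMSO, no preprocessing.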
smiles,measurement,setting,value
NC(=O)C(F)(F)C(F)(F)F,outcome,[1],inactive
same,outcome,[2],inactive
O=C(O)C(F)(F)OC(F)(F)C(F)(F)OC(F)(F)C(=O)O,outcome,[3],inactive
same,AC50,TTR (gene 7276),0.746 µM (active)
same,outcome,[4],inactive
same,outcome,[5],inactive
same,outcome,[1],inactive
same,outcome,[2],inactive
CC1(C)CN=C(NN=C(/C=C/c2ccc(C(F)(F)F)cc2)/C=C/c2ccc(C(F)(F)F)cc2)NC1,AC50,[6],50 µM (active)
same,AC50,[7],50 µM (active)
same,AC50,SRD5A2 (gene 6716),50 µM (active)
OCC(F)(F)OC(F)(F)C(F)(F)OC(F)(F)C(F)(F)OC(F)(F)CO,AC50,TTR (gene 7276),9.52 µM (active)
same,AC50,SERPINA7 (gene 6906),44.1 µM (active)
same,AC50,[1],28.9 µM (active)
same,AC50,[2],36.7 µM (active)
CO/N=C(/C(=O)OC)c1ccccc1COc1ccccc1C,AC50,[3],19.7 µM (active)
same,outcome,[8],inactive
same,AC50,[4],31.4 µM (active)
same,AC50,[5],28.7 µM (active)
same,AC50,SERPINA7 (gene 6906),34.2 µM (active)
CCCCOCCOP(=O)(OCCOCCCC)OCCOCCCC,outcome,[8],inactive
O=c1ssc(Cl)c1Cl,outcome,IYD (gene 389434),inactive
CC(C)(C)c1ccccc1OP(=O)(Oc1ccccc1)Oc1ccccc1,outcome,[9],inactive
same,outcome,[8],inactive
CC(O)C(F)(F)C(F)(F)F (stereo not drawn),outcome,[1],inactive
same,outcome,[2],inactive
COC(=O)C(F)(F)C(F)(F)OC(F)(C(F)(F)F)C(F)(F)OC(F)=C(F)F (stereo not drawn),AC50,TTR (gene 7276),0.977 µM (active)
same,AC50,SERPINA7 (gene 6906),22.3 µM (active)
same,outcome,[1],inactive
same,outcome,[2],inactive
O=S1(=O)OCC2C(CO1)C1(Cl)C(Cl)=C(Cl)C2(Cl)C1(Cl)Cl (stereo not drawn),outcome,[8],inactive
CCOP(=S)(OCC)SCSCC,outcome,[3],inactive
same,outcome,[6],inactive
same,outcome,[7],inactive
same,outcome,SRD5A2 (gene 6716),inactive
same,outcome,[8],inactive
same,outcome,[4],inactive
same,outcome,[5],inactive
same,AC50,SERPINA7 (gene 6906),24.7 µM (active)
CCCN(CCC)c1c([N+](=O)[O-])cc(C(C)C)cc1[N+](=O)[O-],outcome,[6],inactive
same,outcome,[7],inactive
same,outcome,SRD5A2 (gene 6716),inactive
same,AC50,SERPINA7 (gene 6906),11.7 µM (active)
